Assay outcomes (PubChem)
hcDAF12 agonist – activates DAF-12 receptor from parasite H. contortus; activation, % at 6.8 µM; hit rate 1.4% among 370,000; HEK293 hcDAF-12 lit1-tk-luc reporter, luminescence; 0% DMSO, 100% Δ7-dafachronic acid; AID 652067;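 active means activation above the mean of all tested compounds plus 3 SD, cut at about 5.5% in these data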
DAX1 inh-1 – inhibits human nuclear receptor DAX1. P51843. HEK293 Gal4-DAX1 luciferase reporter, luminescence. inhibition, % at 6.75 µM. hit rate 0.99% among 340,000. AID 504766;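 active means inhibition above the mean over all tested compounds plus 3 SD, cut at about 4.2% in these data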;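 further: inhibition shows as a rise in luminescence from relieved DAX1 repression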
Target sequence (P51843 207-470 limits assumed): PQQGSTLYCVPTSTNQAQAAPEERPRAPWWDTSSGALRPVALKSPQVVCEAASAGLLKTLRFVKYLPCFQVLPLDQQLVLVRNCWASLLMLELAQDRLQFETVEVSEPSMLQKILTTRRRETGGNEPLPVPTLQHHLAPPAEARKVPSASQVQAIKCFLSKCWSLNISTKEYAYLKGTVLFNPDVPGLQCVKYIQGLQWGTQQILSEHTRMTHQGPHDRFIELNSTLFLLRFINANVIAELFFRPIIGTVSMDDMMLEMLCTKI
hgDAF-12 ag – activates the H. glycines DAF-12 receptor ligand-binding domain; HEK293 GAL4-hgDAF12 UAS-luciferase reporter, agonist luminescence; normalized to butyrate control; activation, % at 6.8 µM; hit rate 1.8% among 370,000;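 active means activation above a cutoff set at the mean of all screened compounds plus 3 SD, cut at about 10% in these data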
DAX1 inh-2 – blocks DAX1 repression of SF-1 activated StAR promoter | hit rate 1.1% among 370,000 | inhibition, % at 6.8 µM | HEK293T StAR-luciferase reporter, SF-1/DAX-1 repression relief;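 active means inhibition above the mean over all tested compounds plus 3 SD, cut at about 3.6% in these data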;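 further: higher inhibition means more luminescence from relief of DAX-1 repression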
ssDAF-12 act – S. stercoralis DAF-12 activation, primary screen | HEK293 ssDAF-12/GRIP1 lit1-tk-luc reporter, luminescence; % of 3 µM dafachronic acid response | activation, % at 6.8 µM | hit rate 1% among 370,000 | AID 652126;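 active means activation above the mean over all tested compounds plus 3 SD, cut at about 0.9% in these data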
Each line names hits and unclear results; the compound was inactive in the other large screens. In the library only some 4.1% were active in any assay of this set; here they are far more common.

Cc1ccc(C(=O)N2c3ccccc3N=C(c3ccccc3)C2C(=O)NC(C)C)cc1 (centres undefined)	ssDAF-12 act 1.0 (no result: DAX1 inh-1)
O=C(N[C@H](C(=O)N1CCC[C@H]1C(=O)NCCc1ccccc1Cl)c1ccccc1)c1cccs1	none (no result: DAX1 inh-1)
C=CCN1C(=O)[C@@H](CC(=O)N2CCCCC2)[C@]2(C(=O)OC)CCCCC=C12	none (no result: DAX1 inh-1)
COC[C@@H](OC(C)=O)[C@H]1OCc2ccccc2[C@@H]1/C=C/c1ccccc1	none (no result: DAX1 inh-1)
CCc1ccccc1NC(=O)c1ccc(NCCc2ccccc2)c([N+](=O)[O-])c1	DAX1 inh-1 4.4
COc1ccc(C(=O)N2CCC(Oc3cccnc3)CC2)c(OC)c1	none (no result: DAX1 inh-1)
C=CCn1nc2ccccc2c1OCCO	hcDAF12 agonist 6.0
O=C(/C=C/c1ccc2c(c1)OCO2)Nc1nc2ccc(F)cc2s1	DAX1 inh-1 4.8
O=C(Nc1ccc(N2CCOCC2)c(Cl)c1)c1ccc(F)cc1	DAX1 inh-1 5.2
N#CCOc1nc(N2CCOCC2)nc(N2CCOCC2)n1	DAX1 inh-1 6.0
O=C(O)c1ccccc1CSc1ccccn1	none
CC1(C)CC(=O)C2=C(C1)Nc1cc3c(cc1C2c1ccc(F)cc1)OCO3 (centres undefined)	none
COC(=O)[C@]12C[C@H](CC(=O)N3CCC(c4ccccc4)CC3)C(=O)N(Cc3cccc4ccccc34)C1=C[C@H](COCc1ccccc1)O[C@@H]2C	none (no result: DAX1 inh-1)
C[C@H]1CN([C@@H](C)CO)C(=O)CCCn2nncc2CO[C@H]1CN(C)C(=O)NC1CCCCC1	DAX1 inh-1 5.1
O=C(Nc1ccc(Cl)cc1Cl)c1ccc2ncsc2c1	none
Cc1cccc(N2C(=O)C3C4C=CC(CC4)C3C2=O)c1 (centres undefined)	none
CC(C)(C)N1Cc2nnn(CC3CCCCC3)c2-c2cc(F)ccc2S1(=O)=O	none (no result: DAX1 inh-1)
O=C(O)c1ccc(S(=O)(=O)c2ccc3c(c2)C(=O)N(NC(=O)c2ccccc2)C3=O)cc1	hgDAF-12 ag 12
Nc1ccccc1Nc1cc(-c2ccccc2)[nH]n1	hcDAF12 agonist 6.0
COc1ccc(-n2c(COc3ccc(Cl)cc3)nnc2SCC(=O)Nc2ccc3c(c2)OCO3)cc1	none (no result: DAX1 inh-1)
Cc1ccc2c(C)c(C(=O)N3CCN(Cc4ccc5c(c4)OCO5)CC3)oc2c1C	hcDAF12 agonist 5.8
O=C(c1ccco1)N1CCN(C(=O)c2ccco2)CC1	none (no result: DAX1 inh-1)
c1cncc(-c2nc(-c3cccs3)cs2)c1	hcDAF12 agonist 6.2
CC(C)c1ccc(C2OCCCO2)cc1	none
Oc1c(Br)cc(Br)cc1C=Nc1ccc2c(c1)OCCO2	none
CC1(C)C2CCC1(C)C(OC(=O)CNc1ccccc1)C2 (centres undefined)	none
Cc1ccc(OCc2cc(C(=O)N(C)C3CCCc4ccccc43)no2)cc1C (centres undefined)	hcDAF12 agonist 5.8, hgDAF-12 ag 11
COc1ccc(-c2nc3ccccc3n2OCC(=O)O)cc1	hgDAF-12 ag 11
Cc1ccccc1C(=O)Nc1cc(S(=O)(=O)N2CCCCC2)ccc1N1CCN(C)CC1	DAX1 inh-1 5.0
COCc1cc(OC)nc(-c2csc(C)n2)n1	DAX1 inh-1 6.4
Nc1nc(-c2c[nH]c3ccccc23)cs1	ssDAF-12 act 1.8
Cc1ccc2[nH]cc(CCNC(=O)CN3C(=O)c4ccccc4C3=O)c2c1	none
COc1ccc(Cc2c(-c3ccc(F)cc3)nc3cc(C)c(Br)c(C)n23)c(C)c1	hcDAF12 agonist 5.7, ssDAF-12 act 2.2 (no result: DAX1 inh-1)
O=C1NC(=O)C(=Cc2ccccc2)N1	none
COCCn1c(=NC(=O)c2ccc(S(=O)(=O)N3CCCc4ccccc43)cc2)sc2cc(S(C)(=O)=O)ccc21	DAX1 inh-1 4.7
C(=N\N1CCN(c2ccccn2)CC1)/c1ccco1	none
CCC[C@H]1[C@@H](OC(=O)NCc2ccc(C(F)(F)F)cc2)CC[C@@]23CCCN2C(=O)CCC[C@@H]13	none (no result: DAX1 inh-1, DAX1 inh-2)
Cc1ccc(C(=O)O)cc1NC(=O)C1CCCN1S(=O)(=O)c1cccc2nsnc12 (centres undefined)	ssDAF-12 act 1.6
COCCCNC(=O)CSc1nnc(-c2ccncc2)n1-c1ccc(OC)cc1	none (no result: DAX1 inh-1)
CCC[C@H]1CN(c2ccc(Br)cc2)C(=O)[C@@H]1CC(=O)NC	none
O=C(Nc1ccc2c(c1)CCC2)C1COc2ccccc2O1 (centres undefined)	hgDAF-12 ag 11.6
COc1ccc(C=C2Cc3ccccc3C2=O)cc1	hgDAF-12 ag 11.5 (no result: DAX1 inh-1)
Cc1c(C(=O)Nc2ccccc2N2CCN(C)CC2)oc2ccc(F)cc12	ssDAF-12 act 1.0
Nc1nnc(SCC(=O)c2ccc3ccccc3c2)s1	ssDAF-12 act 1.1
CCc1ccc(C(=O)Nn2c(C)nc3ccccc3c2=O)cc1	ssDAF-12 act 1.0
COc1cc(C(=O)OC2CC3CCC2(C)C3(C)C)ccc1OC(C)=O (centres undefined)	DAX1 inh-1 4.7
CC1(C)Cc2c(sc3nc(C4CC4)n(N)c(=O)c23)CO1	DAX1 inh-1 7.6
Cc1cc(NC(=O)Cc2c(C)[nH]c3ccccc23)ccc1Oc1cccnc1	none (no result: DAX1 inh-1)
CCOC(=O)C(NCCc1ccccc1F)(NC(C)=O)C(F)(F)F (centres undefined)	none
COc1cccc(NC(=O)C2CCCN2C(=O)NC2CCC(C)CC2)c1 (centres undefined)	none (no result: DAX1 inh-1)
O=C(CCc1ccccc1)N[C@H]1[C@H](OCc2ccccc2)CCC[C@@]12C(=O)N(Cc1ccccc1)c1ccc(-c3ccsc3)cc12	none (no result: DAX1 inh-1)
N/C(=N\OC(=O)c1ccc(Cl)cc1Cl)c1cccnc1	hgDAF-12 ag 11.4
COc1ccc(OCc2cc(C(=O)NC(C)c3nc(C)cs3)no2)c(Cl)c1 (centres undefined)	hgDAF-12 ag 12
Clc1ccc(SCc2cn3ccccc3n2)cc1	hgDAF-12 ag 12
O=C(OC12CCCN(C1)/C(=C/c1ccccc1)C2)C1CCCC1 (centres undefined)	none (no result: DAX1 inh-1)
Cc1cc(C)nc(Nc2n[nH]c(-c3ccccc3Br)n2)n1	none
O=C(Cc1nc(=O)c2ccccc2s1)Nc1ccccc1	hcDAF12 agonist 5.9, hgDAF-12 ag 11
O=C(NCCc1c[nH]c2ccccc12)c1cc(S(=O)(=O)N2CCCCC2)ccc1N1CCOCC1	ssDAF-12 act 1.9
COC(=O)C[C@@H]1CC[C@H]2[C@@H](COc3ccc(NC(=O)Nc4ccccc4Cl)cc3C(=O)N2C)O1	none (no result: DAX1 inh-1)
O=C1c2ccccc2C(=O)N1CCCCON1C(=O)c2ccccc2C1=O	none
CC(C)Oc1ccc(N2CC(C(=O)Nc3ccc4c(c3)OCO4)CC2=O)cc1 (centres undefined)	ssDAF-12 act 1.4
F[B-](F)(F)c1cncnc1	none (no result: DAX1 inh-1)
COc1ccccc1Cc1c(-c2ccc(OC)c(OC)c2)nc2c3ccccc3ccn12	none (no result: DAX1 inh-1)
O=C(Cc1cccc(F)c1)N1CCOCC1	none
O=C(CSc1nnc(SCc2cccc3ccccc23)s1)N/N=C/c1c[nH]c2ccccc12	ssDAF-12 act 1.4
O=C(O)c1ccc2c3c(cccc13)C(=O)N(c1cccc3ccccc13)C2=O	DAX1 inh-1 4.5
O=C(CCCCCCCC(=O)N1CCCC1)N1CCCC1	none
COC(=O)[C@]1(C)N[C@H](CN(C)S(=O)(=O)c2ccc(OC(F)(F)F)cc2)[C@@H]2C(=O)N(C)C(=O)[C@@H]21	none
Cc1ccsc1/C=C1\CCC(C2CCCC2)C1=O (centres undefined)	DAX1 inh-1 5.6
